Five compounds from PubChem BioAssay (EPA / NIEHS) can be followed below.

Usually AC50 stands for the midpoint of the concentration-response curve, whichever way the signal moves.

Molecules are shown by their SMILES. Results filed as inconclusive are left out. Active and inactive are the calls of the source. How the source made its calls, unless noted: active means hit-call score of the fitted dose curve at least 0.9, where 1 is the maximum; inconclusive means response in the unintended direction; inactive means score below 0.9.

Assay [1] in a line: ATG_TAL_CIS: Attagene CIS-FACTORIAL HepG2 Assay for human TAL Basal Promoter (AID 2282966; active means hit-call score of the fitted dose curve at least 0.9, where 1 is the maximum; inactive means score below 0.9;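 further: background control endpoint measuring basal TAL promoter reporter mRNA not a specific factor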). As to conditions: HepG2 Attagene cis-factorial TAL promoter reporter; actives raise or lower the signal. In short, it runs like this: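 HepG2, transient MRTU transfection, 24 h compound exposure; RNA → oligo(dT) RT → PCR → 6-FAM primer extension → HpaI digest → CE fluorescence. Bidirectional curve fit vs DMSO. Background-control readout.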

The nature of assay [2]: ATG_TGFb_CIS: Attagene CIS-FACTORIAL HepG2 Assay for human Transforming Growth Factor (TGF) (AID 2282967; active means hit-call score of the fitted dose curve at least 0.9, where 1 is the maximum; inactive means score below 0.9). As to conditions: HepG2 Attagene CIS TGFb reporter, mRNA transcription; actives raise or lower the signal. In a few lines: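 Endogenous TGFB1-linked transcription factor activity read as reporter mRNA via RT-PCR and capillary electrophoresis, 24 h after dosing transiently transfected HepG2 cells. Gain or loss of signal fitted relative to DMSO.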

Assay [3] can be described thus: ATG_VDRE_CIS: Attagene CIS-FACTORIAL HepG2 Assay for human Vitamin D Receptor Element (VDRE) (AID 2282968; active means hit-call score of the fitted dose curve at least 0.9, where 1 is the maximum; inactive means score below 0.9). The conditions noted are these: HepG2 VDRE cis-reporter transcription, actives raise or lower the signal. In a few lines:
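Readout is VDRE-driven reporter mRNA reflecting endogenous factor activity in human HepG2 cells, sampled 24 h post-dose. Quantification used labelled RT-PCR products separated by capillary electrophoresis; bidirectional analysis relative to DMSO.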

Assay [4] has as its target Steroid hormone receptor ERR1 (Homo sapiens) (UniProt P11474). The assay can be described thus: ATG_ERRa_TRANS: Attagene TRANS-FACTORIAL HepG2 Assay for human Estrogen-Related Receptor alpha (ERRa) (AID 2282971). The conditions noted are these: HepG2 Attagene TRANS reporter, ERRa transactivation. In a few lines: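 Transfected HepG2, 24 h dosing, ERRa-Gal4 chimera driving GAL4-UAS reporter. Readout: reporter mRNA via RT-PCR plus capillary electrophoresis (fluorescence). Positive direction vs DMSO control.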

Assay [5] concerns the target X-box-binding protein 1 (Homo sapiens) (UniProt P17861). The assay is described as follows: ATG_Xbp1_CIS: Attagene CIS-FACTORIAL HepG2 Assay for human X-box Binding Protein 1 (XBP1) (AID 2282972; active means hit-call score of the fitted dose curve at least 0.9, where 1 is the maximum; inactive means score below 0.9). The conditions noted are these: HepG2 XBP1 cis-element reporter, Attagene multiplex; actives raise or lower the signal. In short, it runs like this: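 Reporter transcripts were quantified by RT-PCR with fluorescent primer extension and capillary electrophoresis after 24 h chemical exposure. Cells: transiently transfected HepG2 carrying cis-regulated reporter constructs; data fitted bidirectionally relative to DMSO.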

A short description of assay [6]: ATG_M_19_TRANS: Attagene TRANS-FACTORIAL HepG2 Assay for M19 Transcription Factor (Internal Marker) (AID 2282974). The conditions noted are these: HepG2 Attagene TRANS-FACTORIAL M19 internal marker reporter. In a few lines: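 HepG2 transiently transfected with GAL4-UAS multiplex reporter constructs, exposed 24 h; reporter RNA quantified by RT-PCR, 6-FAM labeling, HpaI digestion and capillary electrophoresis; internal background marker fitted upward versus DMSO.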

The target in assay [7] is Estrogen-related receptor gamma (Homo sapiens) (UniProt P62508). The assay is described as follows: ATG_ERRg_TRANS: Attagene TRANS-FACTORIAL HepG2 Assay for human Estrogen-Related Receptor gamma (ERRg) (AID 2282977).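 Further: hits increase reporter signal over DMSO so potencies reflect activators.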 The conditions noted are these: HepG2 Attagene TRANS reporter, ERRg transactivation. In short, it runs like this:
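Exogenous NR-Gal4 chimera activity measured as reporter transcript induction after 24 h in transiently transfected HepG2 cells. RNA reverse-transcribed, PCR-amplified, 6-FAM-labelled and resolved by capillary electrophoresis; increase over DMSO baseline.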

In assay [8] the target is Glucocorticoid receptor (Homo sapiens) (UniProt P04150). The assay is described as follows: ATG_GR_TRANS: Attagene TRANS-FACTORIAL HepG2 Assay for human Glucocorticoid Receptor (GR) (AID 2282978).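 Further: activators score as hits since higher reporter transcript over DMSO is fitted.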 As to conditions: HepG2 Attagene TRANS GR reporter, mRNA transcription. In a few lines: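 HepG2 cells transiently transfected with GAL4-UAS reporter units and exogenous GR-Gal4 chimera, dosed 24 h. Reporter mRNA by RT-PCR, FAM labeling, HpaI digest and capillary electrophoresis; gain-of-signal fit versus DMSO.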
Chain of Glucocorticoid receptor (Homo sapiens) (P04150 whole entry, looked up, the tested form may be a part): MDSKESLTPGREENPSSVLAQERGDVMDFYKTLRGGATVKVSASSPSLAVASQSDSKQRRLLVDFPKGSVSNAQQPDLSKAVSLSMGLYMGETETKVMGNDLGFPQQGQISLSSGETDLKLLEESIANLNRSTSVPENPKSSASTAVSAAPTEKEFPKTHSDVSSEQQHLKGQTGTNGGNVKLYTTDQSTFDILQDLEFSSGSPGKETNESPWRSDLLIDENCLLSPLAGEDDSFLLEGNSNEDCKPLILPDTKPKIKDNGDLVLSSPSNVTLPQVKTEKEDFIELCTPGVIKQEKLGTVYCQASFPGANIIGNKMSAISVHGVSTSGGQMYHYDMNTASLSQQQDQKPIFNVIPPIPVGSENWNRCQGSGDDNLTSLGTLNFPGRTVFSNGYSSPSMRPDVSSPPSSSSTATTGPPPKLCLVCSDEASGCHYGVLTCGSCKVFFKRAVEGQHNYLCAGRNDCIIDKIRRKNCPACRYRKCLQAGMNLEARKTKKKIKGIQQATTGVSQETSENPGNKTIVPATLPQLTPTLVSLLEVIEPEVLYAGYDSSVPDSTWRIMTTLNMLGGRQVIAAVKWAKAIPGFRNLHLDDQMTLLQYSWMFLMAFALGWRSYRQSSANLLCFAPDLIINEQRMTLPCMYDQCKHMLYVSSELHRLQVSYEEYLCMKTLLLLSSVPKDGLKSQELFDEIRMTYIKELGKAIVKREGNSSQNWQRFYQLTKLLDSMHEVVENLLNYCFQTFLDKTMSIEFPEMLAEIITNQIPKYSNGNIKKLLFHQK

Assay [9] deals with Bile acid receptor (Homo sapiens) (UniProt Q96RI1). The assay can be described thus: ATG_FXR_TRANS: Attagene TRANS-FACTORIAL HepG2 Assay for Farnesoid X Receptor (FXR) (AID 2282979).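 Further: hits raise reporter mRNA above DMSO so AC50 marks FXR activation.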 The conditions noted are these: HepG2 Attagene TRANS FXR-GAL4 reporter transcription. In a few lines: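 Read-out: fluorescent reporter transcripts quantified by capillary electrophoresis after RT-PCR of total RNA. Source cells were HepG2 transiently carrying chimeric NR-GAL4 plus GAL4-UAS reporter units, dosed 24 h. Activity fitted upward relative to DMSO baseline.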

Assay [10] addresses Oxysterols receptor LXR-alpha (Homo sapiens) (UniProt Q13133). The assay can be described thus: ATG_LXRa_TRANS: Attagene TRANS-FACTORIAL HepG2 Assay for human Liver X Receptor alpha (LXRa) (AID 2282980). The conditions noted are these: HepG2 Attagene TRANS reporter, LXRa transactivation. In short, it runs like this: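 Read-out: reporter transcript levels by RT-PCR plus capillary electrophoresis, fluorescence intensity. Transiently transfected HepG2, exogenous NR-GAL4 chimera, GAL4-UAS reporters; 24 h compound exposure. Activity = increase over DMSO negative control.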

The target of assay [11] is Oxysterols receptor LXR-beta (Homo sapiens) (UniProt P55055). The assay is described as follows: ATG_LXRb_TRANS: Attagene TRANS-FACTORIAL HepG2 Assay for human Liver X Receptor beta (LXRb) (AID 2282981). As to conditions: HepG2 Attagene TRANS GAL4-LXRb reporter, mRNA. In a few lines: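 After 24 h chemical treatment of transfected HepG2 cells carrying exogenous NR-Gal4 chimeras, reporter mRNA was quantified by fluorescent RT-PCR and capillary electrophoresis; activity taken as increase over DMSO controls.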
Chain of Oxysterols receptor LXR-beta (Homo sapiens) (P55055 whole entry, looked up, the tested form may be a part): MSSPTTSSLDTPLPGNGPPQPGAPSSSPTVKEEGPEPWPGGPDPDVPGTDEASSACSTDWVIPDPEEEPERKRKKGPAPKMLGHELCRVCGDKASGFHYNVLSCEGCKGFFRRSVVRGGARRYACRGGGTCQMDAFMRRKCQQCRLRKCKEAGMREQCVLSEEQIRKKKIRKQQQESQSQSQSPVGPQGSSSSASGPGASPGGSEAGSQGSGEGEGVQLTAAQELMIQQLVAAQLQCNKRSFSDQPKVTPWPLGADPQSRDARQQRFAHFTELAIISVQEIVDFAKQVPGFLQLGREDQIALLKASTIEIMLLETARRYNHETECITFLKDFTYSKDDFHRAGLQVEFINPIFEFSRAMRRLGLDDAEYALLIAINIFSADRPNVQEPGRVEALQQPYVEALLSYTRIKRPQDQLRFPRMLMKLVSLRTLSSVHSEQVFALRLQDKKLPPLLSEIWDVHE

Assay [12] addresses Hepatocyte nuclear factor 4-alpha (Homo sapiens) (UniProt P41235). The assay can be described thus: ATG_HNF4a_TRANS: Attagene TRANS-FACTORIAL HepG2 Assay for human Hepatocyte Nuclear Factor 4 alpha (HNF4a) (AID 2282982). The conditions noted are these: HepG2 HNF4a transactivation reporter, mRNA readout. In a few lines:
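Activity of an exogenous HNF4a–Gal4 fusion scored as induced GAL4-UAS reporter transcripts after 24 h chemical exposure of transfected human HepG2 cells. Read-out via RT-PCR with 6-FAM labelling and capillary electrophoresis; rise over DMSO baseline.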

Assay [13] in a line: ATG_M_06_TRANS: Attagene TRANS-FACTORIAL HepG2 Assay for M06 Transcription Factor (Internal Marker) (AID 2282983). As to conditions: HepG2 Attagene TRANS M06 internal marker reporter. In a few lines: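 Read-out: fluorescent reporter cDNA fragments resolved by capillary electrophoresis after RT-PCR and HpaI cut. Source cells were HepG2 carrying transfected multi-reporter GAL4 constructs, dosed 24 h. Increase over DMSO control analysed.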

The nature of assay [14]: ATG_M_32_TRANS: Attagene TRANS-FACTORIAL HepG2 Assay for M32 Transcription Factor (Internal Marker) (AID 2282984).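 Further: transcript level of a background control reporter unit measured by RT-PCR and capillary electrophoresis.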 As to conditions: HepG2 Attagene TRANS M32 internal marker reporter. In a few lines:
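Internal background reporter in transfected HepG2: after 24 h chemical exposure, RNA reverse-transcribed, reporter cDNA amplified, fluorescently labelled and HpaI-cut, then sized by capillary electrophoresis. Gain of signal fitted against DMSO control.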

The target in assay [15] is Nuclear receptor subfamily 4 group A member 2 (Homo sapiens) (UniProt P43354). The assay can be described thus: ATG_NURR1_TRANS: Attagene TRANS-FACTORIAL HepG2 Assay for human Nuclear Receptor Related Protein 1 (NURR1) (AID 2282985). The conditions noted are these: HepG2 Attagene TRANS reporter, mRNA readout. In a few lines: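 Reporter transcript induction, measured by RT-PCR with fluorescent labelling, HpaI digestion and capillary electrophoresis, after 24 hr dosing of human HepG2 cells transiently expressing an exogenous NR-Gal4 fusion with GAL4-UAS-driven reporters; DMSO as baseline.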
Chain of Nuclear receptor subfamily 4 group A member 2 (Homo sapiens) (P43354 whole entry, looked up, the tested form may be a part): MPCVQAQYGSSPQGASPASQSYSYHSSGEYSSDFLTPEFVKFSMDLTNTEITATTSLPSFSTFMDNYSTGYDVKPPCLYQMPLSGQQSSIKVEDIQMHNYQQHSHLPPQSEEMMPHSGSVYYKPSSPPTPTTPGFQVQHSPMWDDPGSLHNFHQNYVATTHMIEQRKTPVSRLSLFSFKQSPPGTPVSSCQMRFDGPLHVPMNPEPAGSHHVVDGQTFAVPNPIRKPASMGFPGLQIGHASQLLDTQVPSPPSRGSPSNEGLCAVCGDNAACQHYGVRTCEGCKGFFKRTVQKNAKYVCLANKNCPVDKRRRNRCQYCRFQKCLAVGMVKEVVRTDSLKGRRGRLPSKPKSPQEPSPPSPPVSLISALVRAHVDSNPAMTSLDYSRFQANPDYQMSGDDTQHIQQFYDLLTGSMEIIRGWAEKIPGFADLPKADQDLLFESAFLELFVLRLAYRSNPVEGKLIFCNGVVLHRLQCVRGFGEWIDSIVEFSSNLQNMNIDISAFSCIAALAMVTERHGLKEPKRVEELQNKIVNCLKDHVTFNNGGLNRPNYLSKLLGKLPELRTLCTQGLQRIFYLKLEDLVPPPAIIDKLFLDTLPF

The target of assay [16] is Transcriptional activator Myb (Homo sapiens) (UniProt P10242). The assay can be described thus: ATG_Myb_CIS: Attagene CIS-FACTORIAL HepG2 Assay for human Myeloblastosis (Myb) Proto-Oncogene Transcription Factor (AID 2282986; active means hit-call score of the fitted dose curve at least 0.9, where 1 is the maximum; inactive means score below 0.9). As to conditions: HepG2 Attagene CIS-FACTORIAL Myb reporter transcription; actives raise or lower the signal. In short, it runs like this:
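Transiently transfected HepG2 cells carrying a multiplexed cis-promoter reporter set report endogenous Myb activity after 24 h compound exposure. Reporter mRNA is read by RT-PCR with capillary electrophoresis of fluorescent products, fitted bidirectionally against DMSO.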

The target of assay [17] is Nuclear respiratory factor 1 (Homo sapiens) (UniProt Q16656). The assay is described as follows: ATG_NRF1_CIS: Attagene CIS-FACTORIAL HepG2 Assay for human Nuclear Respiratory Factor 1 (NRF1) Orphan Gene (AID 2282987; active means hit-call score of the fitted dose curve at least 0.9, where 1 is the maximum; inactive means score below 0.9). The conditions noted are these: HepG2 NRF1 cis-element reporter, Attagene multiplex; actives raise or lower the signal. In short, it runs like this:
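HepG2 cells transiently transfected with multiple cis-regulated reporter units, exposed 24 h. Reporter mRNAs measured by RT-PCR, fluorescent labelling, HpaI digestion and capillary electrophoresis; bidirectional fitting against DMSO.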

Assay [18] can be described thus: ATG_NFI_CIS: Attagene CIS-FACTORIAL HepG2 Assay for human Nuclear Factor I (NFI) (AID 2282989; active means hit-call score of the fitted dose curve at least 0.9, where 1 is the maximum; inactive means score below 0.9). The conditions noted are these: HepG2 cis-regulatory reporter, NFI response element transcription; actives raise or lower the signal. In short, it runs like this:
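Reporter transcripts were measured by RT-PCR with fluorescent primer extension and capillary electrophoresis 24 h post-treatment. HepG2 cells carried transiently transfected cis-regulated reporter constructs reporting endogenous factor activity; gain or loss fitted against DMSO baseline.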

Assay [19] deals with Nuclear receptor subfamily 1 group I member 3 (Homo sapiens) (UniProt Q14994). The assay is described as follows: ATG_CAR_TRANS: Attagene TRANS-FACTORIAL HepG2 Assay for human Constitutive Androstane Receptor (CAR) (AID 2282969).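 Further: activators raise reporter mRNA above DMSO so AC50 marks induction.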 As to conditions: HepG2 Attagene TRANS-FACTORIAL CAR reporter. In a few lines: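 Signal is reporter mRNA induction relative to DMSO, measured 24 h after dosing by RT-PCR with fluorescent primer extension and capillary electrophoresis. Human HepG2 liver cells carried transiently transfected chimeric NR-Gal4/GAL4-UAS reporter constructs.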
Chain of Nuclear receptor subfamily 1 group I member 3 (Homo sapiens) (Q14994 whole entry, looked up, the tested form may be a part): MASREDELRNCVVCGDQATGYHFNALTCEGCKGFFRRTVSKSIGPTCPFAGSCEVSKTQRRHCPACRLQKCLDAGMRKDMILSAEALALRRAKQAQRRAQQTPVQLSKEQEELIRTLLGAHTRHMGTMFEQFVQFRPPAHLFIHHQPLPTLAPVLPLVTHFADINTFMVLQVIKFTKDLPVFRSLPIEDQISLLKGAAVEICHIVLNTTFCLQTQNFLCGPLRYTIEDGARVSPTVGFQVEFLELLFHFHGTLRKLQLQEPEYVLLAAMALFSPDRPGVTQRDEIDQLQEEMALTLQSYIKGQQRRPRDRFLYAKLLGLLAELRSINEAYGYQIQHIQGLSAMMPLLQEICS

A short description of assay [20]: ATG_GAL4_TRANS: Attagene TRANS-FACTORIAL HepG2 Assay for GAL4 (Internal Marker) (AID 2282976). As to conditions: HepG2 Attagene TRANS GAL4 internal marker reporter. In a few lines:
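RT-PCR/capillary electrophoresis readout of reporter mRNA. HepG2, transient MRTU transfection (GAL4-UAS reporters), 24 h compound exposure. Background-control endpoint, positive direction vs DMSO baseline.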

Chain of Hepatocyte nuclear factor 4-alpha (Homo sapiens) (P41235 whole entry, looked up, the tested form may be a part): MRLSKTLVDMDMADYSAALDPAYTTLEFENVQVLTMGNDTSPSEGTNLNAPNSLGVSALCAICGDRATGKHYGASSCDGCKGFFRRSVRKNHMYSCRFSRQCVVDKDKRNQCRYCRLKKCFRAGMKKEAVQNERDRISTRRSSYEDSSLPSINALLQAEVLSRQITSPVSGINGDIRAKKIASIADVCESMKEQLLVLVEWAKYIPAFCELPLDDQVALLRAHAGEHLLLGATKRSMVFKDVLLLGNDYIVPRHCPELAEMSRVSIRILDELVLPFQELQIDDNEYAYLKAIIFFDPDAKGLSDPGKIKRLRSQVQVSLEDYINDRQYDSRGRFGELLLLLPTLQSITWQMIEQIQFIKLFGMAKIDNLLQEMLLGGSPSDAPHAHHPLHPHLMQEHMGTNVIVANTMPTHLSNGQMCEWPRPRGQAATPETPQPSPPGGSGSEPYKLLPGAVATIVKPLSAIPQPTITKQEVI
Chain of Estrogen-related receptor gamma (Homo sapiens) (P62508 whole entry, looked up, the tested form may be a part): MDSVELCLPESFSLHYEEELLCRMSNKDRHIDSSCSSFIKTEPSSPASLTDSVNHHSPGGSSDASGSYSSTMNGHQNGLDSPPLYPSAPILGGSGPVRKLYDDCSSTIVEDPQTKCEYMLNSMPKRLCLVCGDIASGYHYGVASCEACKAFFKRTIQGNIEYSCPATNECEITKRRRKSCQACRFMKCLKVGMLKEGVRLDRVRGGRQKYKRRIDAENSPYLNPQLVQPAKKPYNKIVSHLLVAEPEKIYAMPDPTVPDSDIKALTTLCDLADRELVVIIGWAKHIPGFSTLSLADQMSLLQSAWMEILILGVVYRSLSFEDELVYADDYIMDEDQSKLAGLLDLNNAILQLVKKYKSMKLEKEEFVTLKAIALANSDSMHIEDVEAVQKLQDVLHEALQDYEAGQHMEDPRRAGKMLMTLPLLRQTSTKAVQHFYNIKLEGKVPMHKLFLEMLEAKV
Chain of Nuclear respiratory factor 1 (Homo sapiens) (Q16656 whole entry, looked up): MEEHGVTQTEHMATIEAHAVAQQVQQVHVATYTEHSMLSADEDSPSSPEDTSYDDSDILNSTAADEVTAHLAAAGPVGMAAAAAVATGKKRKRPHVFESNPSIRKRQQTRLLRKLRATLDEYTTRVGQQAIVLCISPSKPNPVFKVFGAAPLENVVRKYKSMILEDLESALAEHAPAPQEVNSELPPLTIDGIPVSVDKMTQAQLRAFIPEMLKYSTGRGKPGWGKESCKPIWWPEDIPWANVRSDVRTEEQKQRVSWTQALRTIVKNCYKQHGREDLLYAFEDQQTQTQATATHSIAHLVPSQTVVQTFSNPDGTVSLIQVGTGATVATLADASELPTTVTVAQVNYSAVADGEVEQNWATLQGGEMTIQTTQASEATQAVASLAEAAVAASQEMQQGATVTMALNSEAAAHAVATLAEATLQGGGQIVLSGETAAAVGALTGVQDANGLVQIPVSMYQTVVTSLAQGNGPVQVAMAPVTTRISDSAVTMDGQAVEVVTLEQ
Chain of Oxysterols receptor LXR-alpha (Homo sapiens) (Q13133 whole entry, looked up, the tested form may be a part): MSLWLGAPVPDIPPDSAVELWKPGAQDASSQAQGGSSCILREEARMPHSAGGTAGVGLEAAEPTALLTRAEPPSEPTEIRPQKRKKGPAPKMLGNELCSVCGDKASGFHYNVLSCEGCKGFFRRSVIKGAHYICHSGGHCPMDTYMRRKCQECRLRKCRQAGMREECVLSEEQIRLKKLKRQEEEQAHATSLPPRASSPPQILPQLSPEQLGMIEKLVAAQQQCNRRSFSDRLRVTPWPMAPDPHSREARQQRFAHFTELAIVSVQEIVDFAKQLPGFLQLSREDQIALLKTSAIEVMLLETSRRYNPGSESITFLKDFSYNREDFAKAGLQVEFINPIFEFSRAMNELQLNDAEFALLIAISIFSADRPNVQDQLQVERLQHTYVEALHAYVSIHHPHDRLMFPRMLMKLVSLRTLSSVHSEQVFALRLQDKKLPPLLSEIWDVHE
Chain of X-box-binding protein 1 (Homo sapiens) (P17861 whole entry, looked up): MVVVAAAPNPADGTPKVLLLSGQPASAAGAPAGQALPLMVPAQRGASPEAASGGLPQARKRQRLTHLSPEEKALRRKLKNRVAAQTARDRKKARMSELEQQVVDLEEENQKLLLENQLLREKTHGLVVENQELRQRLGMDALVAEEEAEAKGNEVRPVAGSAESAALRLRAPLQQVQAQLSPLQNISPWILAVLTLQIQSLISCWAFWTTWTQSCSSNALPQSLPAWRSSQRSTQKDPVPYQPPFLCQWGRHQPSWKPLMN
Chain of Transcriptional activator Myb (Homo sapiens) (P10242 whole entry, looked up): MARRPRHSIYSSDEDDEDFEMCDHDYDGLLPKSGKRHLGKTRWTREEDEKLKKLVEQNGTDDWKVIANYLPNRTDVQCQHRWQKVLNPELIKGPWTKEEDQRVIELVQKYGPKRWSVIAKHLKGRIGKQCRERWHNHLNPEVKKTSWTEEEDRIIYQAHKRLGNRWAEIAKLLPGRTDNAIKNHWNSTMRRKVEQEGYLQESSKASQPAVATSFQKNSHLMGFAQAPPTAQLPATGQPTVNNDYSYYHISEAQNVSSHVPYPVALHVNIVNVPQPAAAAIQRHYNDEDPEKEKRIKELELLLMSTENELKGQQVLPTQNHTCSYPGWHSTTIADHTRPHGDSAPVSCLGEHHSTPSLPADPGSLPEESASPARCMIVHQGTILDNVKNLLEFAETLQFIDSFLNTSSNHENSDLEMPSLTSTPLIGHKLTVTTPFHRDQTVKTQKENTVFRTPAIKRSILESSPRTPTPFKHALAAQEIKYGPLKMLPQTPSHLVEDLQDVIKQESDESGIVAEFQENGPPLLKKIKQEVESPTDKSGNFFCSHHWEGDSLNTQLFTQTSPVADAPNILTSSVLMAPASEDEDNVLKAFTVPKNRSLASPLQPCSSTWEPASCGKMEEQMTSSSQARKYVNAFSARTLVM

With `O=[N+]([O-])c1ccc(O)cc1C(F)(F)F`, the AC50 in assay [1] is 26.8 µM (active); in [5], 31 µM (active); in assay [17] it was 25.2 µM (active); in [18], 69.4 µM (active). Also, the result in assay [2], in assay [3], in assay [4], in assay [6], in assay [7] and in assay [8] was inactive. Moreover, the compound was classed as inactive in assay [9], in assay [10], in assay [11], in assay [12], in assay [13] and in assay [14]. Moreover, the compound was called inactive in assay [15] and in [16].

For `CCOc1ccc(NC(=O)CC(C)=O)cc1`, the compound was called inactive in assay [1], in assay [2], in assay [3], in assay [19], in [6] and in assay [7]. The outcome in assay [11], in assay [12], in [13], in assay [14], in [16] and in assay [17] was inactive. For the same compound, the compound was called inactive in [18].

For the compound `O=CCc1ccccc1`, the call in assay [1], in assay [2], in [3], in assay [19], in assay [10] and in [12] was inactive. The result in assay [13], in assay [15], in assay [16], in assay [17] and in [18] was inactive.

With `O=C(Nc1ccc2c(c1)Cc1ccccc1-2)C(F)(F)F`, the compound was called inactive in assay [1], in assay [2], in assay [19], in assay [5], in assay [20] and in [8]. Besides, the compound was called inactive in assay [9], in assay [10], in assay [11], in [12], in [13] and in [14]. For the same compound, the call in assay [15], in assay [16], in assay [17] and in [18] was inactive. Also, the AC50 in [3] is 30.5 µM (active).

Regarding `COC(C)(C)CCCC(C)CC=O` (stereo unspecified), the result in [1], in [2], in assay [3], in assay [4], in assay [5] and in assay [6] was inactive. The call in assay [7], in assay [8], in [12], in assay [14], in assay [15] and in [17] was inactive.
